A number with no mark means an inactive call. The source made the active and inactive calls.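 How the source made its calls, unless noted: active means inhibition above 50%; inactive means the rest.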

A short description of the first experiment: antimalarial activity against Dd2 strain (AID 2302;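 active means growth inhibition above 50% at the single 2 µM test dose, taken to imply half-maximal potency below 2 µM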;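 further: 0% = DMSO untreated growth and 100% = chloroquine plus artemisinin killed control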). The conditions noted are these: P. falciparum Dd2 in RBCs, LDH growth readout, 72 h; at 2 µM; hits give high values.
As to `Cc1ccc2cc(NCCCCCCCCON3C(N)=NC(N)=NC34CCCCC4)ccc2n1`, the growth inhibition was 80% (active).
On the same count and under the same terms, under `O=C(C1CCN(c2nnnn2-c2ccccc2)CC1)N1CCc2ccccc2C1` stands 97% (active).
Same read-out and setting: under `COc1cc2nc(N3CCN(C(=O)c4ccco4)CC3)nc(NCc3ccccc3)c2cc1OC` stands 99% (active).
Still for that read-out and setting: under `C[C@@H]1CN(c2cnn(C/C=C/c3ccc(NC(=O)c4ccc(Cl)cc4)cc3)c(=O)c2Cl)C[C@H](C)N1` stands 82% (active); under `O=C(N[C@@H](Cc1ccccc1)C(=O)NC1CCCCC1)c1ccc(O)c(-c2cccc(C(F)(F)F)c2)c1`, 36%; under `CC(=O)Nc1ccc(NC(=O)c2cc(-c3cc(Cl)ccc3O)n[nH]2)cc1`, 100% (active).
As to `CN1CCCN(c2ccnc3cc4c(cc23)N(C(=O)c2ccc(C(F)(F)F)cc2)CC4)CC1`, the growth inhibition was 63% (active).
Still for that read-out and setting: the result for `N#Cc1ccc(-c2ccc(C(=O)NCCCCN3CCC(c4ccc5c(c4OCC(N)=O)CCCC5)CC3)cc2)cc1` reads 23%; that for `NC(=O)c1cc2nc(Nc3ccc(F)cc3)nc(NC3CCC3)c2[nH]1`, 102% (active).
On the same count and under the same terms, under `CC(C)COc1ccc(Cl)cc1Nc1nc(-c2nc3ccccc3[nH]2)cs1` stands 29%; under `Cc1cc(OCC2CCCO2)c2cc(NC(=O)C(=O)Nc3ccc4nc(C)cc(OCC5CCCO5)c4c3)ccc2n1` (stereo not given), 32%; under `CC(C)Sc1nc2c(c(=O)n1Cc1ccco1)C1(CCCC1)Cc1ccccc1-2`, 10%.
As to `Nc1c(Cl)cc(C(O)CNCCCCCCCCCc2ccccn2)cc1Cl` (stereo not given), the growth inhibition was 83% (active).
With `COc1cc(NC(=O)/C=C/c2cccc3ccoc23)ccc1OCCN(C(C)C)C(C)C`, the growth inhibition was 5%.
As to `Cc1ccc(N(CCC(=N)N)Cc2ccccc2)cc1`, the growth inhibition is 95% (active).
The same measure, in the same setting: under `c1ccc2[nH]c(CN(Cc3nc4ccccc4[nH]3)Cc3nc4ccccc4[nH]3)nc2c1` stands 86% (active).
For `COc1cc2ccccc2cc1OCCCN1CCN(CC(c2ccc(F)cc2)N2CCN(C(C)C)CC2)CC1` (stereo not given), the growth inhibition was 92% (active).
As to `COc1ccc(CCNCCCCCNCCCc2ccc(Cl)cc2)cc1OC`, the growth inhibition was 2%.
Same read-out and setting: the result for `Clc1cc(Cl)cc(Nc2ccnc(Nc3cc(Cl)cc(Cl)c3)n2)c1` reads 73% (active); that for `CC(C)(C)C(=O)Oc1ccc(CC2NCCc3cc(OC(=O)C(C)(C)C)c(OC(=O)C(C)(C)C)cc32)cc1OC(=O)C(C)(C)C` (stereo not given), 96% (active).
Same read-out and setting: the result for `CSc1ccc(NC(=O)Nc2cc(C)nc3ccccc23)cc1` reads 23%.
The same measure, in the same setting: the result for `Cc1cc(C2CCN(CCCCNC(=O)c3ccc(-c4ccc(C(F)(F)F)cc4)cc3)CC2)c(C)cc1OCC(N)=O` reads 44%.
With `COc1ccc(NC(=O)CCNc2cc(C)nc(NCc3ccccc3C)n2)cc1`, the growth inhibition was 61% (active).
Same read-out and setting: the result for `O=C(NCC1CCC(C(=O)O)CC1)c1ccc(/C=C/C(=O)N2CCc3ccccc3C2c2ccc3c(c2)OCO3)cc1` (stereo not given) reads 17%.
Consider `O=C(C=Cc1cn(-c2ccccc2)nc1-c1ccccc1)N1CCN(c2ccncc2)CC1`, for which the growth inhibition was 20%.
Same read-out and setting: under `O=c1ccc2ncc(Cl)c3c2n1CC3CN1CCC(NCc2cc3c(cn2)OCCO3)CC1` (stereo not given) stands 29%; under `CC(C)NCc1ccc(-c2ccc(CN3CCCC(c4ccccc4)C3)cc2)c(C(=O)NC2Cc3ccccc3C2)c1` (stereo not given), 64% (active); under `O=C(Nc1ccc(-c2nc3ccccc3[nH]2)cc1)C1CCCN(C2CCC2)C1` (stereo not given), 5%.
On the same count and under the same terms, under `CCOC(=O)C(Oc1ccc2ccccc2c1)C(=O)OCC` stands 0%; under `CC(C)CNC(=S)N1CCCN(c2nc3ccc(Cl)cc3s2)CC1`, 11%.
The same measure, in the same setting: the result for `O=C(CCc1ccccc1)NC(c1ccc(Cl)cc1)c1ccc2cccnc2c1O` (stereo not given) reads 49%; that for `O=C(Nc1cccc(-c2cccc(-c3nc4ccc(C(F)(F)F)cc4[nH]3)c2)c1)c1ccoc1`, 61% (active); that for `COc1cc2nccc(Nc3cc(C)cc(O)c3)c2cc1OC`, -2%.
`O=C(NC1CCN(CCC[C@]2(c3ccc(Cl)c(Cl)c3)CCCN(C(=O)c3ccccc3)C2)CC1)c1ccc(Cl)cc1`: the growth inhibition is 4%.
On the same count and under the same terms, the result for `COc1cc(C)cc(CN2CCC(Cc3ccccc3)CC2)c1O` reads 94% (active); that for `Cc1ccc(-n2c(Cc3cccc4ccccc34)nnc2SCCC#N)c(C)c1`, 98% (active).
Same read-out and setting: the result for `O=C(NC1CCN(c2ccnc3cc(Cl)ccc23)C1)c1ccc(C(F)(F)F)cc1` (stereo not given) reads 57% (active); that for `O=C(Nc1cccc(-c2cccc(-c3ccc(F)cc3)n2)c1)c1ccc([N+](=O)[O-])o1`, 42%; that for `Nc1ncc(-c2ccc(NC(=O)Nc3cc(C(F)(F)F)ccc3F)cc2)c(N)n1`, 21%.
With `Nc1ncnc2nc(-c3ccc(F)cc3)cc(-c3ccc(NC(=O)c4ccccc4)cc3)c12`, the growth inhibition was 97% (active).

A short description of a further experiment: human hepatoma cell viability loss – ATP luminescence, cytotoxicity control for P. falciparum antimalarial project, primary screen (AID 2303).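 Further: 0% = DMSO wells and 100% = digitonin-killed cells.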 The conditions noted are these: HepG2 viability, 24-48 h, at 10 µM, hits give high values.
As to `Cc1ccc2cc(NCCCCCCCCON3C(N)=NC(N)=NC34CCCCC4)ccc2n1`, the inhibition was 15%.
Same read-out and setting: under `O=C(C1CCN(c2nnnn2-c2ccccc2)CC1)N1CCc2ccccc2C1` stands -7%; under `COc1cc2nc(N3CCN(C(=O)c4ccco4)CC3)nc(NCc3ccccc3)c2cc1OC`, 16%.
The same measure, in the same setting: the result for `C[C@@H]1CN(c2cnn(C/C=C/c3ccc(NC(=O)c4ccc(Cl)cc4)cc3)c(=O)c2Cl)C[C@H](C)N1` reads 25%.
On the same count and under the same terms, under `O=C(N[C@@H](Cc1ccccc1)C(=O)NC1CCCCC1)c1ccc(O)c(-c2cccc(C(F)(F)F)c2)c1` stands 11%; under `CC(=O)Nc1ccc(NC(=O)c2cc(-c3cc(Cl)ccc3O)n[nH]2)cc1`, 1%.
Consider `CN1CCCN(c2ccnc3cc4c(cc23)N(C(=O)c2ccc(C(F)(F)F)cc2)CC4)CC1`, for which the inhibition was 10%.
In the case of `N#Cc1ccc(-c2ccc(C(=O)NCCCCN3CCC(c4ccc5c(c4OCC(N)=O)CCCC5)CC3)cc2)cc1`, the inhibition was 21%.
Regarding `NC(=O)c1cc2nc(Nc3ccc(F)cc3)nc(NC3CCC3)c2[nH]1`, the inhibition was 0%.
The same measure, in the same setting: under `CC(C)COc1ccc(Cl)cc1Nc1nc(-c2nc3ccccc3[nH]2)cs1` stands 2%; under `Cc1cc(OCC2CCCO2)c2cc(NC(=O)C(=O)Nc3ccc4nc(C)cc(OCC5CCCO5)c4c3)ccc2n1` (stereo not given), 7%.
`CC(C)Sc1nc2c(c(=O)n1Cc1ccco1)C1(CCCC1)Cc1ccccc1-2`: the inhibition is 8%.
The same measure, in the same setting: under `Nc1c(Cl)cc(C(O)CNCCCCCCCCCc2ccccn2)cc1Cl` (stereo not given) stands 9%; under `COc1cc(NC(=O)/C=C/c2cccc3ccoc23)ccc1OCCN(C(C)C)C(C)C`, 22%.
Same read-out and setting: the result for `Cc1ccc(N(CCC(=N)N)Cc2ccccc2)cc1` reads 6%; that for `c1ccc2[nH]c(CN(Cc3nc4ccccc4[nH]3)Cc3nc4ccccc4[nH]3)nc2c1`, 39%; that for `COc1cc2ccccc2cc1OCCCN1CCN(CC(c2ccc(F)cc2)N2CCN(C(C)C)CC2)CC1` (stereo not given), 72% (active).
With `COc1ccc(CCNCCCCCNCCCc2ccc(Cl)cc2)cc1OC`, the inhibition is 24%.
Still for that read-out and setting: the result for `Clc1cc(Cl)cc(Nc2ccnc(Nc3cc(Cl)cc(Cl)c3)n2)c1` reads 11%; that for `CC(C)(C)C(=O)Oc1ccc(CC2NCCc3cc(OC(=O)C(C)(C)C)c(OC(=O)C(C)(C)C)cc32)cc1OC(=O)C(C)(C)C` (stereo not given), 3%.
Same read-out and setting: under `CSc1ccc(NC(=O)Nc2cc(C)nc3ccccc23)cc1` stands 7%.
Still for that read-out and setting: the result for `Cc1cc(C2CCN(CCCCNC(=O)c3ccc(-c4ccc(C(F)(F)F)cc4)cc3)CC2)c(C)cc1OCC(N)=O` reads 34%; that for `COc1ccc(NC(=O)CCNc2cc(C)nc(NCc3ccccc3C)n2)cc1`, 7%; that for `O=C(NCC1CCC(C(=O)O)CC1)c1ccc(/C=C/C(=O)N2CCc3ccccc3C2c2ccc3c(c2)OCO3)cc1` (stereo not given), 66% (active).
Regarding `O=C(C=Cc1cn(-c2ccccc2)nc1-c1ccccc1)N1CCN(c2ccncc2)CC1`, the inhibition is 11%.
Same read-out and setting: the result for `O=c1ccc2ncc(Cl)c3c2n1CC3CN1CCC(NCc2cc3c(cn2)OCCO3)CC1` (stereo not given) reads 27%; that for `CC(C)NCc1ccc(-c2ccc(CN3CCCC(c4ccccc4)C3)cc2)c(C(=O)NC2Cc3ccccc3C2)c1` (stereo not given), 41%; that for `O=C(Nc1ccc(-c2nc3ccccc3[nH]2)cc1)C1CCCN(C2CCC2)C1` (stereo not given), -1%.
In the case of `CCOC(=O)C(Oc1ccc2ccccc2c1)C(=O)OCC`, the inhibition is 8%.
Same read-out and setting: the result for `CC(C)CNC(=S)N1CCCN(c2nc3ccc(Cl)cc3s2)CC1` reads 28%; that for `O=C(CCc1ccccc1)NC(c1ccc(Cl)cc1)c1ccc2cccnc2c1O` (stereo not given), 59% (active).
Same read-out and setting: under `O=C(Nc1cccc(-c2cccc(-c3nc4ccc(C(F)(F)F)cc4[nH]3)c2)c1)c1ccoc1` stands 32%; under `COc1cc2nccc(Nc3cc(C)cc(O)c3)c2cc1OC`, -6%.
Same read-out and setting: under `O=C(NC1CCN(CCC[C@]2(c3ccc(Cl)c(Cl)c3)CCCN(C(=O)c3ccccc3)C2)CC1)c1ccc(Cl)cc1` stands 56% (active).
On to `COc1cc(C)cc(CN2CCC(Cc3ccccc3)CC2)c1O`, for which the inhibition is 35%.
Same read-out and setting: under `Cc1ccc(-n2c(Cc3cccc4ccccc34)nnc2SCCC#N)c(C)c1` stands 0%; under `O=C(NC1CCN(c2ccnc3cc(Cl)ccc23)C1)c1ccc(C(F)(F)F)cc1` (stereo not given), 37%.
On the same count and under the same terms, under `O=C(Nc1cccc(-c2cccc(-c3ccc(F)cc3)n2)c1)c1ccc([N+](=O)[O-])o1` stands 100% (active); under `Nc1ncc(-c2ccc(NC(=O)Nc3cc(C(F)(F)F)ccc3F)cc2)c(N)n1`, 96% (active).
On the same count and under the same terms, the result for `Nc1ncnc2nc(-c3ccc(F)cc3)cc(-c3ccc(NC(=O)c4ccccc4)cc3)c12` reads -6%.

Usually inhibition stands for the relative decrease from the control value, in per cent.

Values taken from PubChem BioAssay.
